An excerpt weighted towards active compounds, which were near 3.1% of everything screened.
PP5 primary = blocks human protein phosphatase 5 activity | 0.18% of 320,000 active | purified PP5c, OMFP substrate fluorescence | AID 1987 | inhibition, % at 6.7 µM | P53041;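 active = inhibition above the campaign's mean inhibition across all tested compounds plus 3 SD, cut at about 9.5% in these data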;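 note: 0% = DMSO only and 100% = 100 µM cantharidin control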
CSC inhib = cancer stem cell inhibition; cancer stem cell-like cells viability, luminescence; inhibition, % at 7.5 µM; 1.1% of 300,000 active; AID 2717; in the data active = inhibition above about 75%; inconclusive = no clear call, values can overlap the other calls; tested in HMLE shEcad cells
PP1 counter = blocks human PP1-alpha phosphatase, a PP5 counter-screen | P62136 | purified PP1alpha, OMFP fluorescence | inhibition, % at 6.7 µM | 0.9% of 320,000 active | AID 2235;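 active = inhibition above the mean inhibition of all tested compounds plus 3 SD, computed separately for each screening campaign, cut at about 15% in these data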
Target sequence (P62136 whole entry, looked up): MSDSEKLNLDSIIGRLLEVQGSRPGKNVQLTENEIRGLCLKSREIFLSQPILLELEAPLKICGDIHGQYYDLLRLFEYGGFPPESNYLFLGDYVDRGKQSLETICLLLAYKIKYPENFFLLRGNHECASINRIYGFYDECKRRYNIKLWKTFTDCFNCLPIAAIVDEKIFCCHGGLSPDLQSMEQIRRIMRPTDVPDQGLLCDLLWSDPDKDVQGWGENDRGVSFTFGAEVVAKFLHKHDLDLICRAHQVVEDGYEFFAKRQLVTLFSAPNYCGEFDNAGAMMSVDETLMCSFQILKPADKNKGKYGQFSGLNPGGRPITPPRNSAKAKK
Beta cell apopt = blocks beta cell apoptosis | INS-1E cytokine-induced death, ATP luminescence, 48 h; percent of positive-control rescue, neutral wells zero | AID 435005 | protection from apoptosis, % (no concentration beside the values) | 0.8% of 300,000 active;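 active = Every replicate reaches about 75%, or at least half do and their mean reaches it too, limit read from the data; inconclusive = At least half of replicates reach the limit but their mean does not; inactive = Under half of replicates reach the limit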;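 note: 0% = cytokine-treated negative control wells and 100% = positive control rescue; higher means more ATP so stronger rescue from cytokine killing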
SKKanGAS inh = blocks kanamycin growth of S. pyogenes SKKanGAS strain. BacTiter-Glo, 6 h. inhibition, % at 7.5 µM. 1.3% of 300,000 active;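 active = mean replicate score, as percent of positive control median, at least 50; inconclusive = mean below 50 but one replicate at or above 50; inactive = mean and every replicate below 50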;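 note: strain carries kanamycin resistance gene driven by streptokinase promoter and grows in 40 µg/ml kanamycin; loss of luminescence reflects streptokinase promoter inhibition or plain growth inhibition; 0% = median of DMSO wells and 100% = positive control at its reference dose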
* = called active by the depositor.

`COc1ccc2c(c1)c(/C=N/Nc1nc3ccccc3[nH]1)c(C)n2C` gave PP5 primary 4.9, CSC inhib 45.3, PP1 counter 11.3, Beta cell apopt 117.2* and SKKanGAS inh 71.2*.
Screening CC1CCN(S(=O)(=O)c2ccc(NC(=O)Cn3nnc(-c4ccccc4)n3)cc2)CC1 returned PP5 primary 1.4, CSC inhib 7.0, PP1 counter 17.2*, Beta cell apopt 57.9 and SKKanGAS inh 2.5.
Cc1cc(NCc2ccccn2)n2ncc(-c3ccc(Cl)cc3)c2n1 was read as PP5 primary 5.4, CSC inhib 58.7, PP1 counter 3.8, Beta cell apopt 59.7 and SKKanGAS inh 82.2*.
For CCn1c(SCc2ccccc2Cl)nc2ccccc21 the results were PP5 primary 4.6, CSC inhib 7.4, PP1 counter -3.2, Beta cell apopt -1.9 and SKKanGAS inh 73.5*.
`CC(C)c1ccccc1-n1c(SCC(=O)N2CCc3ccccc3C2)nc2ccccc2c1=O` gave PP5 primary 3.7, CSC inhib 12.1, PP1 counter 7.2, Beta cell apopt 120.9* and SKKanGAS inh -1.9.
`COc1cccc(NC(=O)CN(C)C(=O)/C=C/c2cn(-c3ccccc3)nc2-c2ccc(C)cc2)c1` gave PP5 primary 2.5, CSC inhib -3.3, PP1 counter -2.8 and SKKanGAS inh 23.6.
For CN(C)c1cc(C(F)(F)F)nc(-c2ccccn2)n1 the results were PP5 primary 2.5, CSC inhib -12.6, PP1 counter 3.6, Beta cell apopt -4.2 and SKKanGAS inh 11.1.
`Cc1cc(-c2nnc(CCC(=O)NCc3cc(F)cc(C(F)(F)F)c3)o2)no1` gave PP5 primary -1.1, CSC inhib -0.9, PP1 counter -5.0, Beta cell apopt 1.1 and SKKanGAS inh -3.0.
Screening COc1ccc(-c2oc3cccnc3c2C#CC2(O)CCCCC2)cc1 returned PP5 primary -1.1, CSC inhib 36.0, PP1 counter -10.9, Beta cell apopt 2.9 and SKKanGAS inh 57.0*.
O=C(Nc1nccs1)c1ccc(COc2ccccc2Cl)o1 was read as PP5 primary 3.1, CSC inhib 81.2*, PP1 counter 6.1, Beta cell apopt -2.2 and SKKanGAS inh -0.3.
Cc1cc(C)nc(SCC(=O)NC2=NN=C(c3ccc(Br)cc3)CS2)n1 was read as PP5 primary -1.4, CSC inhib -2.9, PP1 counter 0.0, Beta cell apopt 113.0* and SKKanGAS inh 99.0*.
For COCCC(C(=O)Oc1c(C(C)(C)C)cc(C)cc1C(C)(C)C)c1ccccc1 (stereo not given) the results were PP5 primary 2.5, CSC inhib 25.2, PP1 counter -1.9 and Beta cell apopt 10.4.
`CCN(CCn1cccn1)Cc1ccccc1OCC(O)CN1CCc2ccccc2C1` (stereo not given) gave PP5 primary 0.1, CSC inhib 20.6, PP1 counter 4.2, Beta cell apopt 15.6 and SKKanGAS inh -1.6.
C=C1C(=O)O[C@@H]2C[C@@H](C)[C@@H]3C=CC(=O)[C@@]3(C)[C@@H](OC(C)=O)[C@H]12 was read as PP5 primary 3.5, CSC inhib 85.0*, PP1 counter 6.2, Beta cell apopt 136.0* and SKKanGAS inh -2.1.
Screening c1ccc2c(c1)nc(NCc1ccc3c(c1)OCO3)n2CCN1CCOCC1 returned PP5 primary 0.8, CSC inhib -7.5, PP1 counter 1.9, Beta cell apopt -1.3 and SKKanGAS inh -4.9.
Screening CCN(CC)S(=O)(=O)c1cccc(NC(=O)c2ccc(C#N)cc2)c1 returned PP5 primary 0.1, CSC inhib -16.1, PP1 counter -1.5, Beta cell apopt -8.2 and SKKanGAS inh -0.6.
Screening CN(C)CCCNC(=O)c1ccc(-c2nc(-c3ccc(Cl)cc3)cs2)cc1 returned PP5 primary -0.4, CSC inhib 99.8*, PP1 counter 1.4, Beta cell apopt 46.7 and SKKanGAS inh 9.8.
`CN(C)c1ncc(C2=C(Cl)C(=O)C(N3CCCC3)=C(Cl)C2=O)s1` gave PP5 primary 9.2, CSC inhib 4.2, PP1 counter 16.6*, Beta cell apopt -13.3 and SKKanGAS inh 76.6*.
`O=C(COc1ccccc1)Nc1nc(-c2ccncc2)cs1` gave PP5 primary 0.6, CSC inhib -7.7, PP1 counter 1.8, Beta cell apopt -7.1 and SKKanGAS inh 11.7.
C=CS(=O)(=O)c1ccc(Oc2ccc(S(=O)(=O)C=C)cc2)cc1 was read as PP5 primary 0.4, CSC inhib -9.8, PP1 counter 4.2, Beta cell apopt 106.3* and SKKanGAS inh 1.0.
`CC(C1CC2CCC1C2)n1c(COc2ccccc2F)nnc1SCC(N)=O` (stereo not given) gave PP5 primary 0.7, CSC inhib -22.3, PP1 counter 0.7, Beta cell apopt -5.6 and SKKanGAS inh 6.3.
`O=C(NC1=C(Nc2ccc(F)cc2)C(=O)c2ccccc2C1=O)c1ccc(Cl)cc1` gave PP5 primary 0.1, CSC inhib 30.8, PP1 counter 2.3, Beta cell apopt 87.0* and SKKanGAS inh 51.2*.
Screening Cc1ccc(NC(=O)CCC(=O)c2ccc(Cl)s2)nc1 returned PP5 primary -0.7, CSC inhib 2.5, PP1 counter -5.5 and Beta cell apopt -2.2.
Screening COc1ccccc1CNC(=O)c1ccc(-c2ccccc2Cl)o1 returned PP5 primary 0.0, CSC inhib 35.5, PP1 counter 11.9, Beta cell apopt 13.0 and SKKanGAS inh 51.7*.
`CCN1C/C(=C/c2cccc([N+](=O)[O-])c2)C(=O)/C(=C/c2cccc([N+](=O)[O-])c2)C1` gave PP5 primary -1.6, CSC inhib 84.8*, PP1 counter -1.9 and Beta cell apopt 97.9*.
`COc1cccc(CCc2nnc(CCC(=O)NC(C)Cc3cccs3)o2)c1` (stereo not given) gave PP5 primary 1.0, CSC inhib 16.6, PP1 counter -4.8, Beta cell apopt 0.8 and SKKanGAS inh 8.8.
CCN(CC)S(=O)(=O)c1cc(C(=O)Nc2cccnc2)ccc1Cl was read as PP5 primary 1.4, CSC inhib -8.1, PP1 counter -0.4, Beta cell apopt -2.7 and SKKanGAS inh -3.3.
Screening CC1=C(C(=O)Nc2cccc(C(=O)NC(C)c3ccccc3)c2)SCCO1 (stereo not given) returned PP5 primary 2.8, CSC inhib -16.3, PP1 counter -1.9, Beta cell apopt -2.3 and SKKanGAS inh 2.6.
Screening Cc1cc(Br)ccc1-n1[nH]c(C)c(C=Nc2cccc3nsnc23)c1=O returned PP5 primary 4.0, CSC inhib 0.2, PP1 counter 2.5, Beta cell apopt 0.8 and SKKanGAS inh 4.2.
Cc1ccc(NC2=C(Cl)C(=O)c3ccccc3C2=O)cc1 was read as PP5 primary 0.9, CSC inhib 111.7*, PP1 counter 1.0, Beta cell apopt 3.1 and SKKanGAS inh 9.0.

Compound activity deposited in PubChem BioAssay by several laboratories.
